In PubChem BioAssay (NCATS) one finds outcome, max response and Potency data, which are given here for 9 compounds.

For one assay, the system named is CRL-7250. In words: Cytotoxic Profiling of Annotated Libraries Using Quantitative High-Throughput Screening (AID 1296008). Further: nearly all actives have a fitted effect of over 60% in size. Further: potency means the concentration at half of the fitted maximal effect. On max response: on the % scale 0 is the no-effect control and ±100 the full control effect. Particulars: Five cell lines viability, CellTiter-Glo ATP luminescence, 48-72 h; max response: active compounds read low. Put shortly: (§1)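 Compounds were pin-transferred onto cells and incubated 48 or 72 hr at 37 degree Celsius, 95% humidity. CellTiter-Glo was added, plates sat 10 min at room temperature, then ATP-coupled luminescence was imaged as the viability read-out.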
On the technique in general: ATP-based viability assays read luminescence as a measure of living cells.

The test system of the next assay is KB-3-1. Described as above. Particulars: Five cell lines viability, CellTiter-Glo ATP luminescence, 48-72 h; max response: active compounds read low. Put shortly: as §1
A further assay deals with CAOV3. Kind of assay: Primary qHTS to identify gynecologic anti-cancer compounds using libraries of approved drugs and bioactive compounds (AID 1345084). Further: nearly all actives have a fitted effect of over 55% in size. Further: potency means the concentration at half of the fitted maximal effect. Particulars: Gynecologic cancer cell panel viability, ATPlite luminescence, 48 h; series mostly up to 57.5 µM. The essentials:
(§2)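 Five-point cytotoxicity, 48 h drug exposure at 37 C, 5% CO2, on cells seeded 16 h beforehand. ATP content read by ATPlite luminescence.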
A general note: In qHTS, concentration-response curves come from the screen itself.

The test system of the next assay is CASKI. Described as above. The settings on record: Gynecologic cancer cell panel viability, ATPlite luminescence, 48 h; series mostly up to 57.5 µM. Put shortly: as §2
In the next assay the test system is Es-2. The assay is described as above. The settings on record: Gynecologic cancer cell panel viability, ATPlite luminescence, 48 h; series mostly up to 57.5 µM. The essentials: as §2
A further assay concerns HeLa. Described as above. The settings on record: Gynecologic cancer cell panel viability, ATPlite luminescence, 48 h; series mostly up to 57.5 µM. The essentials: as §2
In a further assay the test system is Hek293T. Described as above. The settings on record: Gynecologic cancer cell panel viability, ATPlite luminescence, 48 h, control line for the selectivity index; series mostly up to 57.5 µM. Put shortly:
as §2

Another assay concerns JEG-3. The assay is described as above. The settings on record: Gynecologic cancer cell panel viability, ATPlite luminescence, 48 h; series mostly up to 57.5 µM. The essentials:
as §2

The next assay deals with OV90. The description is as above. Particulars: Gynecologic cancer cell panel viability, ATPlite luminescence, 48 h; series mostly up to 57.5 µM. Put shortly:
as §2

The next assay has as its system PA-1. Described as above. Particulars: Gynecologic cancer cell panel viability, ATPlite luminescence, 48 h; series mostly up to 57.5 µM. The essentials:
as §2

A further assay concerns HEK293. In words: Cytotoxic Profiling of Annotated Libraries Using Quantitative High-Throughput Screening (AID 1296008). Further: nearly all actives have a fitted effect of over 60% in size. Further: potency means the concentration at half of the fitted maximal effect. On max response: on the % scale 0 is the no-effect control and ±100 the full control effect. Particulars: Five cell lines viability, CellTiter-Glo ATP luminescence, 48-72 h; max response: active compounds read low. Put shortly:
as §1

Assay [1] has as its system HaCat. The assay is described as above. Particulars: Five cell lines viability, CellTiter-Glo ATP luminescence, 48-72 h; max response: active compounds read low. Put shortly: as §1
Assay [2] deals with NIH3T3. Described as above. Particulars: Five cell lines viability, CellTiter-Glo ATP luminescence, 48-72 h; max response: active compounds read low. The essentials:
as §1

Assay [3] concerns HACAT. In words: qHTS assay to identify novel small-molecules to repurpose for Merkel cell carcinoma treatment (AID 1296009). Further: nearly all actives have a fitted effect of over 60% in size. The settings on record: MCC and control cell lines, CellTiter-Glo viability, 72 h; at 44.8 µM (top of the series) unless noted. Put shortly:
(§3)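 Luminescence from CellTiter-Glo, read 10 min after addition at room temperature, reported viability following a 72 hr, 37 degree celsius treatment with NPC or MIPE compounds in titration; values normalized to plate controls.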

Assay [4] deals with NIH3T3. Described as above. Particulars: MCC and control cell lines, CellTiter-Glo viability, 72 h; series mostly up to 44.8 µM. Put shortly:
as §3

Another assay concerns C33A. In words: Primary qHTS to identify gynecologic anti-cancer compounds using libraries of approved drugs and bioactive compounds (AID 1345084). Further: nearly all actives have a fitted effect of over 55% in size. Further: potency means the concentration at half of the fitted maximal effect. Particulars: Gynecologic cancer cell panel viability, ATPlite luminescence, 48 h; series mostly up to 57.5 µM. Put shortly:
as §2

Records with an inconclusive call do not appear. Values without a mark were called inactive. The source made the active and inactive calls. The call rests on the fitted dose curve; in most records, active means well fitted curve in the direction sought with a large enough effect; inconclusive means small, poorly fitted or top-dose-only effect, or another doubt; inactive means no such curve, though single readings can be large; an effect the other way counts as inactive or inconclusive.

For `CCCCc1c(-c2ccc(OC)cc2)[nH]c2nccnc12`, the result in the assay on CRL-7250 was inactive. Also, the max response with KB-3-1 is 2.93%. In addition, the Potency result in the assay with CAOV3, in the assay on CASKI, in the assay with Es-2, in the assay with HeLa, in the assay with Hek293T and with JEG-3 was “inactive” in each case. The Potency entry with OV90 and in the assay on PA-1 was “inactive” each time.
With `CCn1c(-c2nonc2N)nc2c(C#CCO)ncc(OCCCN)c21`, the Potency with HEK293 is 7310 nM (active); in the assay with CASKI, 25100 nM (active). Also, the compound was called inactive in the assay on HaCat [1], in the assay on NIH3T3 [2] and in the assay on HACAT [3]. Further, the Potency entry with NIH3T3 [4], with C33A, with Es-2 and in the assay on HeLa was “inactive” throughout.
Regarding `O=C1C[C@]23C=CCN4CCC5c6cc7c(cc6N1[C@@]5(CC2)C43)OCO7` (some centres undefined), the values for the max response in the assay on CRL-7250 and in the assay on NIH3T3 [2] were -12% and -4.65%, respectively. Besides, the Potency result in the assay with C33A, with CAOV3, with CASKI, in the assay with Es-2, in the assay with HeLa and with Hek293T was “inactive” in each case. For the same compound, the Potency result in the assay with JEG-3, in the assay with OV90 and with PA-1 was “inactive” in each case.
In the case of `O=C(Nc1cccc2cccnc12)c1ccc(N2C(=O)[C@@H]3C4C=CC(C4)[C@@H]3C2=O)cc1`, the results for the Potency in the assay with CRL-7250 and in the assay with JEG-3 were 1300 nM (active) and 31600 nM (active), respectively. In addition, the max response in the assay on KB-3-1 is -2.67%.
For the compound `CC(C)=CCC[C@](C)(O[C@@H]1O[C@H](CO[C@@H]2OC[C@@H](O)[C@H](O)[C@H]2O)[C@@H](O)[C@H](O)[C@H]1O)[C@H]1CC[C@]2(C)[C@@H]1[C@H](O)C[C@@H]1[C@@]3(C)CC[C@H](O[C@@H]4O[C@H](CO)[C@@H](O)[C@H](O)[C@H]4O)C(C)(C)[C@@H]3CC[C@]12C`, the max response in the assay on CRL-7250 was -26.7%; in the assay with KB-3-1, 5.08%. In addition, the Potency result in the assay with C33A, with CAOV3, in the assay on CASKI, with Es-2, in the assay with HeLa and in the assay on Hek293T was “inactive” each time. In addition, the Potency entry in the assay with JEG-3, in the assay with OV90 and in the assay on PA-1 was “inactive” each time.
`CCCC(Nc1nc(-c2ccc(NC(=O)NCC)c(OC)c2)ncc1C)c1cccnc1` (centres undefined): the Potency in the assay with CRL-7250 was 206 nM (active); with KB-3-1, 146 nM (active); in the assay with Es-2, 251 nM (active); with HeLa it was 158 nM (active); in the assay with PA-1, 251 nM (active). Also, the Potency result in the assay on CAOV3 is “inactive”.
As for `CC(C)(C)c1ccc(-c2nc3c(N4CCN(Cc5ccc6nccnc6c5)CC4)cccc3[nH]2)cc1`, in the assay with HEK293, the Potency is 4110 nM (active). The max response with HaCat [1] was -27.9%.
Consider `NC(=O)N1CCC(CC(=O)N2CCC(C3c4ncc(Br)cc4CCc4cc(Cl)cc(Br)c43)CC2)CC1` (centres undefined), for which the figures for the max response with CRL-7250 and in the assay on NIH3T3 [2] were -10.9% and 2.37%, respectively. Further, the Potency result in the assay on C33A, in the assay with CAOV3, in the assay with CASKI, with Es-2, with HeLa and in the assay on JEG-3 was “inactive” throughout. Moreover, the Potency result in the assay on PA-1 was “inactive”.
For `CC(C)=CCC/C(C)=C/COCC1OC(n2ccc(=O)[nH]c2=O)C(O)C1O` (centres undefined), the max response in the assay with CRL-7250 was -3.59%; in the assay on KB-3-1, 7.71%. For the same compound, the Potency result in the assay on CASKI, with Es-2, in the assay with HeLa, in the assay with Hek293T, in the assay with JEG-3 and with PA-1 was “inactive” throughout.
